Bioassay records deposited in PubChem by National Center for Advancing Translational Sciences (NCATS).
Rows were chosen to be rich in hits. Some 12% of all compounds tested hit in one or more screens of this group.
Sm TGR inh = inhibitors of Schistosoma mansoni thioredoxin glutathione reductase; purified TGR, DTNB reduction, TNB absorbance 405 nm; Potency, µM (titrated, usually from 114 µM), for the others: at the top dose activity change, negative = inhibition, actives largely listed as inhibitors; actives 3% (n = 360,000); Q962Y6; further: on the % scale 0 is the no-effect control and ±100 the full control effect; nearly all actives have a fitted effect of over 60% in size
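Kinetic colorimetric format: TGR-catalysed, NADPH-driven DTNB reduction monitored via TNB absorbance. Enzyme dispensed at 20 nM; compound exposure 15 min at room temperature before reaction start.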
SARS PLP yeast = blocks SARS-CoV papain-like protease in a yeast assay. actives 0.19% (n = 330,000). Potency, µM (doses to about 32.9 µM), for inactives: at the highest dose activity, positive = growth rescue, most hits filed as activators. AID 485353. S. cerevisiae expressing SARS-CoV PLpro, growth rescue; calls by dose curve; further: 0% is about no effect; nearly all actives have a fitted effect of over 55% in size
Pf growth 48h = inhibits P. falciparum growth in the first generation, 48 h; P. falciparum luciferase growth in erythrocytes, 48 h; Potency, µM (titrated, usually from 28.7 µM), for the others: at the top dose activity change, negative = inhibition, most hits filed as inhibitors; actives 5.9% (n = 310,000); AID 504832; further: on the % scale 0 is the no-effect control and ±100 the full control effect
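Firefly luciferase activity from engineered P. falciparum reports growth; inhibitors lower the luminescent signal. Cultures contained 2% hematocrit erythrocytes at 0.1% final parasitemia.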
Pf growth 96h = inhibits malaria parasite growth, 96 h; Potency, µM (titrated, usually from 28.7 µM), for the others: top-dose activity change, negative = inhibition, usual class: inhibitors; P. falciparum luciferase reporter growth, 96 h; actives 6.9% (n = 320,000); further: on the % scale 0 is the no-effect control and ±100 the full control effect
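Infected RBCs, 2% Hct / 0.05% parasitemia final; luciferase-reporter P. falciparum; cpd 96 h, 37 C, 5% CO2; luciferase detection reagent; luminescence.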
Active calls of the source: *; ? = inconclusive; . = not tested or not shown; [ ] = remark or other dose. Unless noted, the call rests on the fitted dose curve; in most records, active means well fitted curve in the direction sought with a large enough effect; inconclusive means small, poorly fitted or top-dose-only effect, or another doubt; inactive means no such curve, though single readings can be large; an effect the other way counts as inactive or inconclusive. Potency means the concentration at half of the fitted maximal effect.

SMILES	Sm TGR inh	SARS PLP yeast	Pf growth 48h	Pf growth 96h
C/C(CC(=O)Nc1ccccc1Br)=N\NC(=O)C(=O)N1CCCC1	1%	-14%	9%	10µM*
Cc1ccc(N(CC(=O)NC2CCCC2)C(=O)c2nsc(Cl)c2Cl)cc1	1%	-3%	-13%	?
O=C(Nc1ccc(S(=O)(=O)N2CCOCC2)cc1)c1cccnc1	3%	2%	?	61%
Cc1cc(-c2ccccc2)cc(C)[n+]1Cc1ccccc1	-7%	1%	0.74µM*	0.37µM*
O=C(Nc1ncccc1O)c1ccc2c(c1)OCO2	-5%	2%	9.3µM*	4.1µM*
CCOC(=O)N1CCC(N(CCN(C)C)C(=S)Nc2cccc(OC)c2)CC1	-7%	3%	-5%	7.4µM*
Cc1ccc(C)c(CN2C(=O)c3ccccc3S(=O)(=O)c3ccc(C(=O)N4CCOCC4)cc32)c1	-17%	.	.	.
O=C(NCc1nc2ccccc2[nH]1)C1=C[C@@H](c2ccc(Br)cc2)C[C@@H](OCc2ccc(CO)cc2)O1	-12%	-2%	?	?
CCN(CC(=O)Nc1ccc(NC(C)=O)cc1)C(=O)CCCSc1nc2ccccc2[nH]1	0%	-1%	2%	-8%
O=C(OCC(=O)N1CCN(c2ccccc2)CC1)c1ccc2ncsc2c1	-1%[11.4 µM]	-10%	.	12µM*
O=C(C(Cc1ccccc1)N1C(=O)C2C3C=CC(C3)C2C1=O)N1CCCCCC1 (configuration not stated)	79µM*	.	-22%	.
CCCC[n+]1ccn(-c2nc3ccccc3nc2[N-]S(=O)(=O)c2ccc(Cl)cc2)c1	-14%	-3%	-16%	-24%
CC(NCc1cccc(Cl)c1Cl)C(O)c1ccccc1 (configuration not stated)	-11%	24%	9.3µM*	4.7µM*
Cc1ccccc1C(=O)NCC(=O)OC1CCCCC1=O (configuration not stated)	-3%	2%	3%	3%
COc1ccc(OC)c(/C=C2\Oc3cc(OCC(=O)N4CCC(C(=O)O)CC4)ccc3C2=O)c1	0%	2%	-7%	-12%
CC(=O)OCC1=C(C(=O)O)N2C(=O)C(NC(=O)CC(C)c3ccccc3)C2SC1 (configuration not stated)	28µM*	-7%	-24%	-22%
COc1ccc(CCNC(=O)Cn2cc(C(F)(F)F)cc(Cl)c2=O)cc1OC	2%	-2%	6.6µM*	?
COc1ccc(C(c2c(NC(=O)c3ccco3)sc(C)c2C)N2CCOCC2)cc1OC (configuration not stated)	?	-3%	2.6µM*	4.7µM*
CCOc1ccc(N(CC(=O)Nc2cccnc2)S(=O)(=O)c2ccc(C)cc2)cc1	0%	-6%	13µM*	2%
COc1ccc(NC(=O)CCc2c(C)nn(-c3ccc(N4CCOCC4)nn3)c2C)cc1Cl	-3%	.	.	.
CCN(CC)c1ccc(-c2nc(-c3ccccn3)no2)cc1[N+](=O)[O-]	50µM*	.	.	.
C(=C\c1ccccc1)/C=N/Nc1nc2ccccc2[nH]1	-7%	-14%	?	3.3µM*
CCOC(=O)C1CCCN(c2nc3ccccc3nc2NS(=O)(=O)c2ccc(C)cc2)C1 (configuration not stated)	0%	-9%	?	-27%
COc1ccc(C(C[N+](=O)[O-])c2c(C)cc3ccccn23)cc1 (configuration not stated)	28µM*	0%	10µM*	12µM*
Cc1nn(Cc2ccc(F)cc2)c2sc(C(=O)Nc3ccc(N4CCOCC4)cc3N3CCOCC3)cc12	-2%	-5%	12µM*	15µM*
SMILES	Sm TGR inh	SARS PLP yeast	Pf growth 48h	Pf growth 96h
COc1cc(NC(=O)C2CCCN2C(=O)OCc2ccccc2)cc(OC)c1 (configuration not stated)	-4%	1%	7.4µM*	0%
O=C(N1CCOCC1)N1CCc2ccccc21	-3%	5%	64%	12µM*
O=C(CSc1nc2c([nH]c3ccccc32)c(=O)n1-c1ccccc1F)Nc1ccccc1C(F)(F)F	3%	.	.	.
COc1cccc(Nc2c3c(nc4c(-c5ccccc5)c(C)nn24)CCC3)c1	2%	-25%	?	12µM*
CCC(=O)Nc1ccc(C(=O)CN2CCC(C)CC2)cc1	32µM*	1%	19%	?
CN=c1scc(-c2ccco2)n1/N=C/c1ccc(O)c(O)c1	10µM*	-4%	-35%	-92%
N#Cc1cc(C(=O)c2cc(Br)ccc2O)cn(C2CC2)c1=O	?	6%	?	?
O=C1C2ON(c3ccccc3)C(c3cccnc3)C2C(=O)N1Cc1ccccc1 (configuration not stated)	40µM*	-10%	-14%	-6%
CCN(CC)S(=O)(=O)c1cc(NC(=O)CSc2nnc(N)s2)ccc1C	-16%	-5%	?	?
CCOC(=O)c1sc(S(C)(=O)=O)c2c1CCc1conc1-2	13µM*	0%	?	-20%
O=C(NCCc1ccc(F)cc1)C1CCN(C(=O)Nc2ccccc2)CC1	-13%	0%	?	?
CN(C)S(=O)(=O)c1cccc(-c2nn(-c3ccccc3)cc2/C=C2\SC(=S)NC2=O)c1	-14%	19%	4.7µM*	2.6µM*
Cc1cccc(OCC(=O)N(Cc2ccccc2)c2c(N)n(Cc3ccccc3)c(=O)[nH]c2=O)c1	0%	-3%	?	?
COc1ccccc1Nc1ncnc2scc(-c3ccc(F)cc3)c12	4%	.	.	.
C#CCOCCOCCOCCNc1nc(N2CCN(C(=O)[C@H]([C@@H](C)CC)n3cc([C@@H](N)CC(C)C)nn3)CC2)nc(N2CCN(C(=O)[C@H](CCCCN)n3cc([C@@H](N)CC(C)C)nn3)CC2)n1	-6%	1%	0%	0%
Cc1ccc2sc(N(Cc3cccnc3)C(=O)CCS(=O)(=O)c3ccccc3)nc2c1C	35µM*	.	.	.
O=C(CN(C(=O)CNC(=O)c1ccco1)c1cccc(F)c1)NC1CCCCC1	6%	-1%	19%	?
Cc1cccc(NC(=O)C(NS(=O)(=O)c2ccc3c(c2)CCC(=O)N3)c2ccccc2)n1 (configuration not stated)	3%	0%	-5%	10µM*
Cn1cc(C=O)c2ccccc21	19%	-1%	51%	10µM*
O=C(Nc1ccccc1C(F)(F)F)c1cc(S(=O)(=O)N2CCOCC2)ccc1F	-21%	18%	10%	0.93µM*
CC(C)Cn1cc(NC(=O)N2CCN(c3ccc(F)cc3)CC2)c2ccccc2c1=O	-7%	.	.	.
CCOc1ccc(NC(=NCc2ccc3c(c2)OCO3)SC2CC(=O)N(c3ccc(OCC)cc3)C2=O)cc1 (configuration not stated)	-1%	?	?	3.7µM*
Cc1cccc(CN2CCc3c(OCC(=O)NCc4ccco4)cccc3C2=O)c1	-25%	-3%	12µM*	9.3µM*
CC[N+](CC)(CC)CCCCOc1ccc2c(c1)C(=O)c1cc(OCCCC[N+](CC)(CC)CC)ccc1-2	20µM*	-1%	0.066µM*	?
CCN(CC)S(=O)(=O)c1ccc2oc(C(=O)N3CCCCCC3)c(C)c2c1	5%	-6%	13µM*	-5%
SMILES	Sm TGR inh	SARS PLP yeast	Pf growth 48h	Pf growth 96h
O=C(Cn1ncc(Cl)c(Cl)c1=O)N1CCOCC1	-29%	2%	?	?
Cc1c(C)n(C)c2ccc(C(=O)N3CCN(c4ccccc4)CC3)cc12	-22%	-34%	10%	?
O=C(Cc1ccc(NC2=NC3CS(=O)(=O)CC3S2)cc1)N1CCN(c2ccc(F)cc2)CC1 (configuration not stated)	-2%	4%	5%	12µM*
CC(OC(=O)Cc1c[nH]c2ccccc12)C(=O)NC1CCCCC1C (configuration not stated)	3%	2%	?	9%
COc1ccc(CNC(=O)c2ccc(CS(=O)Cc3ccccc3Cl)o2)cc1 (configuration not stated)	-17%	.	.	.
Cc1ccccc1S(=O)(=O)Cc1ccc(C(=O)NCc2cccnc2)o1	-4%	13%	-8%	9.3µM*
